The panel holds about 83,000 compounds, 20% with a hit somewhere; the sample as a whole holds those more often.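 Growth was measured after 48 h exposure to one concentration of compound in 96-well plates. Values under 10 count as active.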 Unmarked numbers belong to inactive results. Calls of active or inactive are those of the source.
Experiments:
Assay in all cases: NCI-60 one-dose screen, 48 h (100 = growth as untreated, 0 = no growth, -100 = all killed)
Conditions in all cases: 10 µM unless noted
[1] = system: DU-145 prostate
[2] = system: K-562 leukemia
[3] = system: MALME-3M melanoma
[4] = system: MDA-MB-231 breast
[5] = system: RXF 393 renal
[6] = system: SF-268 CNS
[7] = system: SF-295 CNS
[8] = system: SF-539 CNS
[9] = system: UACC-257 melanoma
[10] = system: M14 melanoma
[11] = system: HCT-15 colon
[12] = system: HT29 colon
[13] = system: SNB-75 CNS
[14] = system: SNB-19 CNS
[15] = system: U251 CNS
[16] = system: PC-3 prostate
[17] = system: SK-MEL-5 melanoma
[18] = system: UACC-62 melanoma
[19] = system: LOX IMVI melanoma
[20] = system: SK-MEL-28 melanoma

Row | Structure (SMILES) | growth [1] | growth [2] | growth [3] | growth [4] | growth [5] | growth [6] | growth [7] | growth [8] | growth [9] | growth [10] | growth [11] | growth [12] | growth [13] | growth [14] | growth [15] | growth [16] | growth [17] | growth [18] | growth [19] | growth [20]
1 | COc1cccc(-c2cc(-c3cccc(Cl)c3)c(C#N)c(=O)[nH]2)c1 | 88% | 31.3% | 69.8% | 96.1% | 75% | 79.1% | 74.2% | 74.5% | 85.5% | 58.3% | 48.6% | 103% | 30.8% | 71.8% | 73.2% | 73.7% | 68.6% | 42.4% | 75.1% | 72.3%
2 | Cc1cccc[n+]1C1c2ccccc2-c2ccccc21 | 110% | 86.6% | 99.3% | 98.5% | 102% | 94.4% | 99.1% | 92.7% | 90.3% | 93.7% | 109% | 79.2% | 94.1% | 89.7% | 83.1% | 67.6% | 94.5% | 92.3% | 97.8% | 102%
3 | CCOC(=O)C(=Cc1ccc(-c2ccccc2)cc1)C(=O)OCC | 36.6% | 20% | 70.6% | 53.3% | 43% | 37.5% | 52.5% | 21.4% | 44.4% | 42.5% | 13.3% | 4.16% (active) | 38% | 54.9% | 21.3% | 31.8% | 54.8% | 35.4% | -56.6% (active) | 31.1%
4 | N#CC1=C(N)Oc2ccc3ccccc3c2C1c1ccc([N+](=O)[O-])cc1 (stereo not given) | 104% | 77.7% | 51.4% | 57.8% | 94.7% | 80.5% | 84.6% | 85.7% | 89.3% | 89.7% | 87.6% | 105% | 61.7% | 86.8% | 94.2% | 69.8% | 86.2% | 77.3% | 74.6% | 99.1%
5 | CN1CCN(Cc2ccc(NC(=O)c3cncc(C#Cc4cnc(N)c5ccc(F)cc45)c3)cc2C(F)(F)F)CC1 | 4.11% (active) | -63.7% (active) | -17.2% (active) | -58.2% (active) | -3.82% (active) | 29.6% | 28.2% | -3.72% (active) | 47.5% | -0.651% (active) | -86.1% (active) | -56.3% (active) | -3.01% (active) | 29.4% | -92.4% (active) | 18.6% | -21.8% (active) | 20.6% | -90.3% (active) | 34.3%
6 | N#Cc1cccc(C2C3=C(COC3=O)N(CCO)c3cc4c(cc32)OCO4)c1 (stereo not given) | 37.3% | 9.87% (active) | 49.6% | 59.4% | 41.5% | 40.3% | 4.98% (active) | 8.85% (active) | 55.3% | 14.5% | 26.1% | 6.62% (active) | 13% | 32.9% | 21.7% | 29.4% | 29.6% | 43.4% | 35.9% | 55.2%
7 | C=C1CC[C@@H]2[C@](C)(COC(C)=O)[C@H](OC(C)=O)CC[C@@]2(C)[C@@H]1CC(Nc1ccc(S(=O)(=O)NC(C)=O)cc1)C1=CCOC1=O (stereo not given in full) | 0.37% (active) | 4.81% (active) | -43.6% (active) | -38.7% (active) | -75.8% (active) | 6.72% (active) | 58.4% | -76.7% (active) | -10.6% (active) | -35.1% (active) | -49.5% (active) | -69.9% (active) | 26.3% | 23% | -65.5% (active) | 0.695% (active) | 7.36% (active) | -12.5% (active) | -85.8% (active) | -36.6% (active)
8 | CC[N+]1(CC)CC[N+]2(CCCC(C)CC2)CC1 (stereo not given) | 111% | 107% | 97.6% | 106% | 113% | 108% | 98.8% | 99.2% | 98.2% | 106% | 104% | 99.7% | 115% | 102% | 111% | 96.6% | 104% | 100% | 105% | 104%
9 | Cc1ccc(-c2csc(N(C(=O)N3CCN(c4cc5c(cc4F)c(=O)c(C(=O)O)cn5C4CC4)CC3)c3ccccc3)n2)cc1 | 21.4% | 13.5% | 3.95% (active) | 24.2% | 4.05% (active) | 20.4% | 2.22% (active) | -0.211% (active) | 9.78% (active) | 21.1% | 7.57% (active) | 3.8% (active) | 18.6% | 15.7% | 12.6% | 11.8% | -57.2% (active) | 1.23% (active) | 7.08% (active) | 32.3%
10 | CCN1CCN(CC(=O)Nc2ccc(-c3cn4c(n3)sc3cc(Oc5ccnc(C(=O)NC)c5)ccc34)cc2)CC1 | 105% | -11.1% (active) | 87.7% | 85.1% | 69.2% | 87.2% | 65.4% | 65.4% | 96.2% | 73.8% | 77.3% | -21.8% (active) | 82.9% | 98.6% | 64.8% | 65.8% | 88.3% | 66.9% | -80.4% (active) | 74.6%
11 | C=CCN1C(=O)c2cccc3c(N4CCOCC4)ccc(c23)C1=O | 10.3% | 9.78% (active) | -3.28% (active) | 23.9% | -29.9% (active) | -23.9% (active) | 2.87% (active) | 0.495% (active) | -3.63% (active) | 0.387% (active) | -9.11% (active) | 6.76% (active) | 12.8% | 24.9% | 5.37% (active) | -21.3% (active) | -62.7% (active) | -24.7% (active) | 1.13% (active) | 5.67% (active)
12 | NS(=O)(=O)c1ccc(-c2cc(-c3nnc(SCC(=O)Nc4ccc(C(=O)/C=C/c5ccc(Cl)cc5)cc4)n3-c3ccccc3)c3ccccc3n2)cc1 | 95.7% | 84.4% | 101% | 90.8% | 93% | 74.8% | 101% | 92.3% | 104% | 97.7% | 94.7% | 94.9% | 54% | 86.8% | 81.1% | 79.8% | 92.8% | 71% | 88% | 97%
13 | Fc1cccc(-c2ccc3c(c2)C2(CCNCC2)CN3)c1 | 105% | 92.6% | 109% | 91.2% | 121% | 98.8% | 95.4% | 98.8% | 126% | 109% | 94.9% | 93.1% | 92% | 112% | 107% | 98.1% | 97.4% | 87.4% | 92.2% | 116%
14 | Cc1nc2c(=O)nc3s/c(=C\c4ccco4)c(=O)n3c2nc1C | 103% | 102% | 82.1% | 93.8% | 112% | 100% | 91.2% | 90.3% | 96.1% | 93.7% | 106% | 100% | 85.4% | 96.8% | 93.5% | 97.6% | 104% | 92.4% | 90.2% | 100%
15 | COc1ccc(-c2nc(/C=C3\C(=O)N(C)c4ccccc43)c3ccccn23)cc1 | 93% | 95.9% | 72.5% | 85.2% | 67.4% | 66% | 83.2% | 72.7% | 86% | 99.1% | 90% | 96.8% | 51.1% | 78.7% | 75.1% | 86.9% | 65.5% | 68.5% | 65.2% | 99.6%
16 | COC(=O)c1c2c(c(C)[n+]([O-])c1C)C(=O)C(NCc1ccc(OC)cc1)=CC2=O | 43.9% | 11.4% | -92.8% (active) | 5.7% (active) | 47.3% | 22.5% | 66.6% | 10.4% | -47.5% (active) | 13.3% | 9.67% (active) | 9.48% (active) | 127% | 5.27% (active) | -13.9% (active) | 4.67% (active) | -53.1% (active) | -27.9% (active) | 19% | 61.9%

From PubChem BioAssay (NCI)
